# Experimental data as given in PubChem BioAssay AID624465 (National Center for Advancing Translational Sciences (NCATS), 2012).
# Screen size: about 360,000 compounds; about 300 (0.083%) were called active. The entries come from a sample that favours actives as a whole. A number with no mark means an inactive call. Cut-off read from the data, not from the text of the source: active = activation above about 40%; inconclusive = between about 15% and that limit; inactive = weaker than that.
# Target: D(2) dopamine receptor (Homo sapiens) (UniProt P14416)
# Sequence (P14416 whole entry, looked up): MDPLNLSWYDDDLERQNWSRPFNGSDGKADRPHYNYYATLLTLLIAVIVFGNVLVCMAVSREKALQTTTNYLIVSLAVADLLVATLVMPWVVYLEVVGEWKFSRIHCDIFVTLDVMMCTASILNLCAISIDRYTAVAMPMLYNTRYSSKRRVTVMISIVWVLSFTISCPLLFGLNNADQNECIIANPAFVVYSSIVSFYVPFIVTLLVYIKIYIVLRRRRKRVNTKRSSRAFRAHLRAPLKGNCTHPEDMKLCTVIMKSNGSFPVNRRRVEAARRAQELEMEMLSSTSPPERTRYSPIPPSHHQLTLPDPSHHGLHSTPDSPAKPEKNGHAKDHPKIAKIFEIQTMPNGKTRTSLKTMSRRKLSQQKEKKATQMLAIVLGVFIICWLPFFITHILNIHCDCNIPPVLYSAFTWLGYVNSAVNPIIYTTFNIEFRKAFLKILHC
# Assay: Beta-Arrestin HTS for Positive Allosteric Modulators of the Human D2 Dopamine Receptor: Agonists
# Details: DiscoveRx PathHunter D2 beta-arrestin, luminescence, 90 min; active compounds read high; 100% = 57 uM dopamine signal
# Text: There is great interest in identifying small molecule ligands for G-protein coupled receptors (GPCRs) as nearly 50% of all FDA-approved drugs target these important receptor proteins. […] Amongst the dopamine receptors (DARs), the D2 is arguably one of the most validated drug targets in neurology and psychiatry. For instance, all receptor-based antiparkinsonian drugs primarily work via stimulating the D2 DAR, whereas all FDA-approved antipsychotic agents are antagonists of this receptor. The D2 DAR is also therapeutically targeted in other disorders such as restless legs syndrome, tardive dyskinesia, Tourette's syndrome, and hyperprolactinemia.
# To this end, a miniaturized qHTS screen was developed to be screened against the Molecular Libraries Small Molecule Repository (MLSMR). This assay seeks to identify agonists against the D2 DAR.
# NIH Molecular Libraries Probe Production Network [MLPCN]
# NIH Chemical Genomics Center [NCGC]
# PI Name: David Sibley, National Institutes of Neurological Disorders and Stroke
# DiscoveRx D2 cells were thawed from frozen stock and seeded at 2,100 cells/ 3 uL/well media (DiscoveRx Plating Reagent 2) with MultiDrop Combi dispenser (Thermo Scientific, Logan, UT) onto white tissue culture treated 1536-well Aurora plates (Brooks Automation, Chelmsford, MA) and allowed to attach overnight at 37 deg C, 5% CO2. Next, 23 nL/well of compound solutions in DMSO were added with a pintool transfer (Kalypsis, San Diego, CA). As the positive control, 1 uL/well dopamine (EC100, 57 uM final concentration) diluted in buffer (HBSS + 10 mM HEPES + SMB + 0.1% Tween-20) was dispensed to 1 column of each plate. The rest of the plate was dispensed with buffer only, 1 uL/well as well. The cells were stimulated by compounds or dopamine control for 90 minutes at 37 deg C, 5% CO2, after which 1.5 ul/well of DiscoveRx detection reagent was added with BioRAPTR FRD dispenser. The detection reagent was prepared by mixing of Galacton Star Substrate, Emerald II solution and PathHunter buffer (supplied by the assay kit) together at 1:5:19 proportion accordingly just prior to dispensing. The plates were incubated at ambient temperature for 1 hour and then the luminescent signal was read on ViewLux plate reader (PerkinElmer, Waltham, MA).
row,SMILES,activation
1,COCCNc1nc(NCc2ccc(NC(C)=O)cc2)c2sccc2n1,67.7% (active)
2,CCn1c(SCC(=O)Nc2cccc(F)c2)nnc1-c1cc2cc(Br)ccc2o1,0.906%
3,O=C(Cn1nc([N+](=O)[O-])nc1Br)NC1CCCCC1,6.2%
4,COc1ccccc1CCNC(=O)CN1C(=O)NC2(CCCC2)C1=O,-3.81%
5,COc1ccc(-c2ccc3nnc(SCC(=O)Nc4ccc(NC(C)=O)cc4)n3n2)cc1,0.231%
6,CSc1nnc2c(n1)OC(c1cn(C)c3ccccc13)N(C(C)=O)c1ccccc1-2 (centres undefined),-3.75%
7,COc1ccc([C@H]2C[C@@H](n3cc(COC(=O)c4ccccc4)nn3)[C@H](O)CN2C(=O)c2cccs2)cc1,-3.3%
8,Cc1nn(-c2ccccc2)c2c1c(C)c(CCC(=O)NCC1CCCO1)c(=O)n2C (centres undefined),-0.567%
9,CCCc1cc(=O)[nH]c(SCC(=O)c2c(N)n(CC(C)C)c(=O)n(C)c2=O)n1,-5.56%
10,O=C(NCC1CCCO1)C1CCN(C2CCN(C(=O)C3CCCCC3)CC2)CC1 (centres undefined),0.237%
11,O=C(NCCO)c1cccc(-c2cccc3nccn23)c1,-5%
12,C=CS(=O)c1sc(Cl)c(N2CCOCC2)c1[N+](=O)[O-] (centres undefined),-11%
13,CCOC(=O)C(C)Sc1nnc(CSc2nc3nc(C)cc(C)n3n2)o1 (centres undefined),-4.24%
14,O=C(CN1CCOCC1)Nc1c2c(nc3c1CCC3)CCC2,-3.04%
15,Cc1noc(C)c1C(=O)NC(C)c1ccc2c(c1)OCO2 (centres undefined),2.73%
16,O=C1N(c2ccccc2)C(=Nc2ccccc2)SC12CC2,-5.55%
17,CCS(=O)(=O)N1CCC(N2CCN(c3ccccc3)CC2)CC1,45.9% (active)
18,O=C1CCC(C(=O)Nc2ccc(OC(F)F)cc2)N1 (centres undefined),-0.767%
19,O=C(O)C1CCN1C1CCCCC1 (centres undefined),-0.715%
20,CCCCCN(C(=O)NC(=O)Nc1cccc(C)c1C)S(C)(=O)=O,-5.29%
21,Cc1cccc2nc(CNc3ccc(F)cc3)cn12,-2.67%
22,Oc1ccc(CN2CCN(c3ncccn3)CC2)cc1,57.4% (active)

row,SMILES,activation
1,O=C(Nc1ccc(Cl)c(Cl)c1)N1CC=C(c2ccccc2)CC1,-2.15%
2,Cc1cc2c(cc1C)NC1(C[C@H]3CCC(=O)N4CC[C@@H](C1)[C@@H]34)C(=NC(C)(C)CC(C)(C)C)N2 (some centres undefined),1.8%
3,Cc1csc(NC(=O)CSc2nnc(-c3cccnc3)o2)n1,-2.74%
4,O=C1C=CN2CCCC2CC1 (centres undefined),-2.65%
5,Cc1c(NC(=O)C(C)OC(=O)c2cc3c4ccccc4n(C)c3s2)c(=O)n(-c2ccccc2)n1C (centres undefined),-5.25%
6,CCOc1ccc(Oc2nc(C)cc(OC)n2)nn1,-3.16%
7,O=C(NC1CCCCC1)C1CC(=O)N(CCc2ccccc2)C1 (centres undefined),-0.239%
8,O=C(Nc1ccc(N2CCOCC2)nc1)c1c(F)cccc1F,-1.59%
9,O=C(NNc1nc(N2CCCC2)nc(N2CCCC2)n1)c1ccccc1,1.25%
10,CCC1C(C#N)=C(SC)NC2=C1C(=O)CC(C)(C)C2 (centres undefined),-0.142%
11,COc1ccc(CCn2c(NN=C3CCCC3)nc3c2c(=O)[nH]c(=O)n3C)cc1,46% (active)
12,O=C(CS(=O)(=O)c1cn(Cc2ccc(Cl)cc2)c2ccccc12)N1CCOCC1,-7.71%
13,CCCCN1C(=O)C(CC(=O)NC(c2ccccc2)c2ccccc2)CC(C(=O)N2CCOCC2)=C1C (centres undefined),-7.35%
14,COc1ccc(NC(=O)C2=NNC(=O)CC2)cc1S(=O)(=O)N1CCCCC1,3.11%
15,O=C(c1ccco1)N1CCN(C(=S)Nc2cc(F)cc(F)c2)CC1,0.341%
16,COC(C[C@H](O)CC(=O)COCc1ccccc1)OC,0.157%
17,CC1CC(C)CN(C(=O)COC(=O)c2ccc3ncsc3c2)C1 (centres undefined),0.233%
18,CCOc1ccc(C(=O)NCC(=O)N2CCN(c3ccc(C(F)(F)F)cn3)CC2)cc1,9.96%
19,O=S(=O)(Cc1nnnn1-c1ccccc1)c1ccccc1,0.629%
20,O=C(NCc1ccco1)c1ccc(NS(=O)(=O)c2cccc([N+](=O)[O-])c2)cc1,2.68%
21,COCCn1c(C)cc(C(=O)COC(=O)/C=C/c2cccc(OC)c2)c1C,-0.488%
22,CCOc1ccc(NC(=O)CN(C)C(=O)c2c(C)noc2C)cc1OCC,-1.71%
